The source of these data is PubChem BioAssay AID2551 (National Center for Advancing Translational Sciences (NCATS), 2010).

Screen size: about 310,000 compounds; about 17,000 (5.5%) were called active. Roughly 11% stayed inconclusive and do not appear here. Shown is part of a subset that was picked to be rich in actives. Values without a mark were called inactive. Calls come from the whole dose curve; as a rule, active = well fitted inhibition curve with a large enough effect; inconclusive = small, poorly fitted or top-dose-only effect, or effect the other way; inactive = no such curve, though single readings can be large or run the other way.
% is set by controls: 0 for no effect and ±100 for the full control effect; potency is the fitted concentration of half-maximal effect.

Chain of Nuclear receptor ROR-gamma (Mus musculus) (P51450 whole entry, looked up, the tested form may be a part): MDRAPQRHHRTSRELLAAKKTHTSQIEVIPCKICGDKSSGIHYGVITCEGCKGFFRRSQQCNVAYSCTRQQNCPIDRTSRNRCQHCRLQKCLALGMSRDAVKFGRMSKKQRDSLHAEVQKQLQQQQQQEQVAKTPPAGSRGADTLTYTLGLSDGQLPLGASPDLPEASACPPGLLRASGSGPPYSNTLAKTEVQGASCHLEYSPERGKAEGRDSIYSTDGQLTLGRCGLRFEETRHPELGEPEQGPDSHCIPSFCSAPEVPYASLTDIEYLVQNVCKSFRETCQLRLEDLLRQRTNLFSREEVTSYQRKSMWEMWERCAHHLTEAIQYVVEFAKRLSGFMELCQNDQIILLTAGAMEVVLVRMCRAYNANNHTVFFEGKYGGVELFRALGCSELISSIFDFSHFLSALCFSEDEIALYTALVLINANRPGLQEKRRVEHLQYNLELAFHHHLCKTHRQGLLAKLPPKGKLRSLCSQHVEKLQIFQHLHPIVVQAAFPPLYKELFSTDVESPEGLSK

The assay has as its target Nuclear receptor ROR-gamma (Mus musculus) (UniProt P51450). Briefly: qHTS for inhibitors of ROR gamma transcriptional activity. Note: nearly all actives have a fitted effect of over 60% in size. As to conditions: Drosophila S2 Gal4-RORgamma UAS-luciferase reporter, 20 h; series mostly up to 53.6 µM; activity change, negative = inhibition: at the top concentration. The procedure, abridged:
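In this cell-based reporter format, copper sulfate (700 uM final) drives Gal4–ROR gamma fusion expression from a metallothionein promoter in Drosophila Schneider cells; compounds preincubated 1 hr, reporter read after 20 hr at ambient temperature.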
Regarding `CN(c1ccccc1)S(=O)(=O)c1cc(C(=O)Nc2nc3ccccc3[nH]2)ccc1Cl`, the Potency was 2.82 µM (active). In the case of `COc1ccc(NC(=O)CCCNC(=O)Cn2cnc3sc4c(c3c2=O)CCCC4)cc1OC`, the “activity change, negative = inhibition” value is 11.9%.

On to `O=C(Nc1ccccc1Cl)Nn1cnnc1`, for which the “activity change, negative = inhibition” value is -16.9%. For the molecule `S=c1[nH]cc(-c2ccc(Cl)cc2)n1-c1ccccc1`, the “activity change, negative = inhibition” value was 6.26%. The same measure, in the same setting: the result for `Cc1ccc(S(=O)(=O)N/N=C(\c2ccccc2)C2CC2)cc1` reads -14.4%; that for `N#Cc1c(Cl)nc(-c2cccnc2)nc1-c1ccccc1`, 0.184%.

Turning to `CCCCNC(=S)NNC(=O)c1cc(C)on1`, the Potency was 10 µM (active). Regarding `CC(=O)N(Cc1cc(=O)[nH]c2ccccc12)c1ccc(C)cc1C`, the “activity change, negative = inhibition” value is -16.6%. With `O=C(Cn1cnc2ccccc21)N/N=C/c1ccco1`, the Potency is 12.6 µM (active). For the molecule `O=C(CN1C(=O)c2cccnc2Oc2ccc(Cl)cc21)Nc1ccc(F)cc1`, the “activity change, negative = inhibition” value was 7.92%. Still for that read-out and setting: the result for `CC(=O)Nc1ccc(Nc2ncnc3c2nnn3Cc2ccccc2Cl)cc1` reads -0.255%. For the molecule `CC1=C(C(=O)NC2CC(C)(C)Cc3c2cnn3-c2ccc(C)cc2)OCCO1` (stereo not drawn), the “activity change, negative = inhibition” value is 32.5%. The same measure, in the same setting: the result for `O=C(CCS(=O)(=O)c1ccc2c(c1)NC(=O)CS2)NCc1ccccc1Cl` reads -16.6%. The same measure, in the same setting: the result for `O=C(Cc1ccccc1Cl)N1CCOCC1` reads 4.98%; that for `COc1ccc(N(CC(=O)NCC2CCCO2)C(=O)CCC(=O)Nc2nccs2)c(OC)c1` (stereo not drawn), 6.64%. Same read-out and setting: the result for `CCOc1c2ccc(C(=O)NCc3ccc4c(c3)OCO4)cc2nn1C` reads -5.74%; that for `O=c1[nH][nH]c(=O)c2cc(N3CCCC3)ccc12`, 0.847%; that for `O=c1cc(-c2ccccc2)nc(N2CCCCC2)[nH]1`, -5.11%. In the case of `CCCCC(CC)CNCc1cccn1CCN1CCOCC1` (stereo not drawn), the “activity change, negative = inhibition” value is -0.924%.

In the case of `CN1CCN(CCCCOc2cccc3ccccc23)CC1`, the “activity change, negative = inhibition” value was 4.45%.

With `CN(CCOc1ccccc1)Cc1nc2cc(Cl)ccc2c(=O)[nH]1`, the Potency was 4.47 µM (active). Consider `COc1ccc(-c2c(-c3ccc(OC)cc3O)nc(C)nc2C(F)(F)F)cc1`, for which the “activity change, negative = inhibition” value was -5.38%. As for `Cc1cccc(NC(=O)Nc2nnc(-c3ccccc3)o2)c1`, the “activity change, negative = inhibition” value was -2.44%. In the case of `COCc1c(C(=O)N/N=C(\C)c2ccncc2)nnn1-c1nonc1N`, the “activity change, negative = inhibition” value was 6.85%.

Take `Cc1ccc(NC(=S)NCc2ccccc2Cl)c(C)c1`: the Potency is 6.31 µM (active).

In the case of `COc1ccc(/C=N/NC(=O)c2ccccc2)cc1OS(=O)(=O)c1ccccc1`, the “activity change, negative = inhibition” value is -28.3%. Regarding `O=c1c2c(nc3nc[nH]n13)CCC2`, the “activity change, negative = inhibition” value was 11.8%. Still for that read-out and setting: the result for `CC(C)c1ccc2oc(=O)cc(CN3CCN(Cc4ccccc4)CC3)c2c1` reads 8.06%. Turning to `NCCCCCC(=O)N/N=C/c1ccc2nccnc2c1`, the “activity change, negative = inhibition” value is -16.1%. Still for that read-out and setting: the result for `Cc1cccc(NC(=O)C(C)SCc2ccccc2)c1` (stereo not drawn) reads 6.35%; that for `CCOc1ccc(N(CC(=O)NCCOc2ccccc2OC)S(=O)(=O)c2ccccc2)cc1`, -29.8%; that for `Cc1nonc1NC(=O)c1oc2ccccc2c1C`, -0.26%. Still for that read-out and setting: the result for `COc1ccc(CCOC(=O)CNC(=O)c2ccc(Cl)cc2Cl)cc1` reads 2.81%. As for `Cc1ccc(S(=O)(=O)N2CCOCC2)cc1C(=O)NC(=S)N(Cc1ccccc1)C(C)C`, the Potency was 1.26 µM (active). For the molecule `CC(C)(O)C(=O)NN(C(=O)c1ccccc1)c1cccc(Br)c1`, the “activity change, negative = inhibition” value was 0.311%. Same read-out and setting: the result for `COc1ccc(C(=O)Nc2ccc(CN3CCOCC3)cc2)cc1` reads 20.3%. `CCN(CC(=O)N1CCCC1)S(=O)(=O)c1ccc(F)cc1`: the “activity change, negative = inhibition” value is -29.5%. On the same count and under the same terms, the result for `O=C(O)CC(c1ccccc1F)N1Cc2ccccc2C1=O` (stereo not drawn) reads 13.5%; that for `Cc1cc(N2CCCC2)n2nc(C)c(-c3ccccc3)c2n1`, 19%. Turning to `O=C(CN1CCC(NC(=O)C2CC2)CC1)Nc1ccccc1[N+](=O)[O-]`, the “activity change, negative = inhibition” value is -10.8%. On the same count and under the same terms, the result for `CCCCN(C)CCCNC(=O)c1cc(-c2cccs2)nc2ccccc12` reads -15.9%. On to `Cc1cc(C)nc(Nc2n[nH]c(-c3ccccc3N)n2)n1`, for which the Potency is 10 µM (active).

`CC(=O)NS(=O)(=O)c1ccc(N/C(N)=N/c2nc(C)cc(C)n2)cc1`: the “activity change, negative = inhibition” value was -13.8%. In the case of `CCC(C)[C@H](NC(=O)N1c2ccccc2NC(=O)[C@@H]1C(C)C)C(=O)N[C@@H](Cc1ccccc1)C(=O)O` (stereo partly drawn), the “activity change, negative = inhibition” value is -3.74%. Take `O=C(N/N=C/c1ccccn1)c1cccc(NC(=O)c2ccc(Cl)cc2)c1`: the “activity change, negative = inhibition” value was -27.8%. Still for that read-out and setting: the result for `COc1cccc(C(=O)Nc2ccc(N3CCCC3)cc2)c1` reads 7.72%; that for `CC(C)C(c1nnnn1C1CCCCC1)N1CCN(C(=O)c2ccco2)CC1` (stereo not drawn), 18.9%. Same read-out and setting: the result for `COc1ccc(N2CCN(C(=O)[C@@H](NC(=O)c3cc(OC)cc(OC)c3)C(C)C)CC2)cc1` reads -4.96%.

For the molecule `CC(C)(C)c1nnc(N/N=C/c2ccc(O)cc2)n(N)c1=O`, the Potency is 1.26 µM (active). As to `CC(=O)c1cc(CN2CCC(C(=O)Nc3cccc(-c4cscn4)c3)CC2)cs1`, the “activity change, negative = inhibition” value is 0%. In the case of `CCN(CC(=O)NC(=O)NCc1ccccc1)Cc1nc2ccccc2c(=O)[nH]1`, the Potency was 0.355 µM (active). Regarding `COc1ccc(N2CCN(S(=O)(=O)c3ccc4c(c3)N(C(C)=O)CCO4)CC2)cc1`, the “activity change, negative = inhibition” value was 17.5%. On the same count and under the same terms, the result for `S=C(NCc1cccnc1)Nc1ccc(Cl)cc1Cl` reads 0.343%. Turning to `NC(=O)Nc1ccccc1C(=O)NCCc1ccccc1`, the “activity change, negative = inhibition” value is 18.4%. Turning to `FC(F)(F)c1nc2ccccc2nc1N/N=C/c1ccc(Cl)cc1`, the Potency was 5.62 µM (active). As to `COc1cc(C(=O)NCc2nnc(SCC(=O)c3ccc(Cl)cc3)o2)cc(OC)c1OC`, the “activity change, negative = inhibition” value was -4.63%. Take `CCCCSc1nnc(-c2ccc(NC(=O)CC)cc2)n1C`: the “activity change, negative = inhibition” value is 27.9%. On the same count and under the same terms, the result for `Cc1ccc(NC(=S)N(CCCN2CCC(C)CC2)Cc2ccco2)cc1` reads -10.4%.
